# Data from PubChem BioAssay AID1159580 (chemical genetic matrix, 2015).
# Among all 5,500 compounds or so, about 2,000 (36%) were called active. About 18% were inconclusive and are not listed. This is one part of the list. Unmarked numbers belong to inactive results. Cut-off read from the data, not from the text of the source: active = normalized growth mostly below about 0.91 (no sharp cut-off); inconclusive = no clear call, values can overlap the other calls; inactive = mostly above about 0.92.
# Assay: chemical genetic growth profiling, strain panel (AID 1159580);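 note: tested at 20 µM; growth read once vehicle control cultures reached saturation at 30 °C; 1 = growth at the plate median or of vehicle wells; lower values mean less growth of the strain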
# Conditions: growth OD
# [1] = S. cerevisiae deletion strains, locus YAL013W, strain DEP1, hits give low values
# [2] = S. cerevisiae deletion strains, locus YBR229C, strain ROT2, hits give low values
# [3] = S. cerevisiae deletion strains, locus YDL101C, strain DUN1, hits give low values
# [4] = S. cerevisiae deletion strains, locus YDR150W, strain NUM1, hits give low values
# [5] = S. cerevisiae deletion strains, locus YEL061C, strain CIN8, hits give low values
# [6] = S. cerevisiae deletion strains, locus YGR078C, strain PAC10, hits give low values
# [7] = S. cerevisiae deletion strains, locus YHR030C, strain SLT2, hits give low values
# [8] = S. cerevisiae deletion strains, locus YHR087W, strain rtc3, hits give low values
# [9] = S. cerevisiae deletion strains, locus YJR043C, strain POL32, hits give low values
# [10] = S. cerevisiae deletion strains, locus YJR075W, strain HOC1, hits give low values
# [11] = S. cerevisiae deletion strains, locus YLR039C, strain RIC1, hits give low values
# [12] = S. cerevisiae deletion strains, locus YLR058C, strain SHM2 (second series), hits give low values
# [13] = S. cerevisiae deletion strains, locus YLR085C, strain ARP6, hits give low values
# [14] = S. cerevisiae deletion strains, locus YLR262C, strain YPT6, hits give low values
# [15] = S. cerevisiae deletion strains, locus YML094W, strain GIM5, hits give low values
# [16] = S. cerevisiae deletion strains, locus YMR219W, strain ESC1, hits give low values
# [17] = S. cerevisiae deletion strains, locus YMR263W, strain SAP30, hits give low values
# [18] = S. cerevisiae deletion strains, locus YNL153C, strain GIM3, hits give low values
# [19] = S. cerevisiae deletion strains, locus YNL298W, strain CLA4 (second series), hits give low values
# [20] = S. cerevisiae deletion strains, locus YNL322C, strain KRE1, hits give low values
# [21] = S. cerevisiae deletion strains, locus YNR030W, strain Alg12, hits give low values
# [22] = S. cerevisiae deletion strains, locus YOL006C, strain TOP1, hits give low values
# [23] = S. cerevisiae deletion strains, locus YPL055C, strain LGE1, hits give low values
# [24] = S. cerevisiae deletion strains, locus YPL241C, strain CIN2, hits give low values
# [25] = S. cerevisiae deletion strains, locus YPR135W, strain CTF4, hits give low values
compound,measurement,setting,value
CC(C)(C)NC(=O)N1CCN(c2nc3ccc(Cl)cc3s2)CC1,normalized growth,[1],0.952
same,normalized growth,[2],0.979
same,normalized growth,[3],1
same,normalized growth,[4],0.966
same,normalized growth,[5],0.943
same,normalized growth,[6],0.962
same,normalized growth,[7],0.339 (active)
same,normalized growth,[8],0.967
same,normalized growth,[9],0.976
same,normalized growth,[10],0.981
same,normalized growth,"S. cerevisiae deletion strains, locus YKL190W, strain CNB1, hits give low values",0.993
same,normalized growth,[11],0.82
same,normalized growth,[12],1.02
same,normalized growth,[13],0.552 (active)
same,normalized growth,[14],0.913
same,normalized growth,[15],0.908
same,normalized growth,[16],1
same,normalized growth,[17],0.992
same,normalized growth,[18],0.943
same,normalized growth,[19],0.831 (active)
same,normalized growth,[20],1.03
same,normalized growth,[21],0.902
same,normalized growth,[22],0.739
same,normalized growth,[23],0.928
same,normalized growth,[24],0.856 (active)
same,normalized growth,[25],0.662
same,normalized growth,"S. cerevisiae strains, strain wild type, hits give low values",0.97
O=[N+]([O-])c1cc(C(F)(F)F)ccc1N1CCN(CCO)CC1,normalized growth,[1],0.995
same,normalized growth,[2],0.987
same,normalized growth,[3],0.989
same,normalized growth,[4],1
same,normalized growth,[5],0.993
same,normalized growth,[6],0.977
same,normalized growth,[7],0.953
same,normalized growth,[8],1.03
same,normalized growth,"S. cerevisiae deletion strains, locus YJL187C, strain SWE1, hits give low values",1
same,normalized growth,[9],0.991
same,normalized growth,[10],0.986
same,normalized growth,[11],0.978
same,normalized growth,[12],0.982
same,normalized growth,[13],0.981
same,normalized growth,[14],0.97
same,normalized growth,[15],0.992
same,normalized growth,[16],0.997
same,normalized growth,[17],0.937
same,normalized growth,[18],0.99
same,normalized growth,[19],0.941
same,normalized growth,[20],0.982
same,normalized growth,[21],0.943
same,normalized growth,[22],0.941
same,normalized growth,[23],1.03
same,normalized growth,[24],0.974
same,normalized growth,[25],0.893
O=C(c1ccccc1)C1CCN(c2ccc(C(F)(F)F)cc2[N+](=O)[O-])CC1,normalized growth,[1],0.995
same,normalized growth,[2],1.01
same,normalized growth,[3],0.995
same,normalized growth,"S. cerevisiae deletion strains, locus YDL134C, strain PPH21, hits give low values",1.01
same,normalized growth,[4],1
same,normalized growth,[5],1
same,normalized growth,[6],0.982
same,normalized growth,[7],1.02
same,normalized growth,[8],0.98
same,normalized growth,[9],1
same,normalized growth,[10],0.946
same,normalized growth,[11],1.02
same,normalized growth,[12],0.997
same,normalized growth,[13],0.953
same,normalized growth,[14],1.01
same,normalized growth,[15],1.01
same,normalized growth,[16],0.996
same,normalized growth,[17],0.998
same,normalized growth,"S. cerevisiae deletion strains, locus YMR307W, strain GAS1, hits give low values",0.991
same,normalized growth,[18],0.991
same,normalized growth,[19],1.02
same,normalized growth,[20],1.01
same,normalized growth,[21],1.04
same,normalized growth,[23],0.999
same,normalized growth,[24],0.931
same,normalized growth,[25],0.978
